# Bead autofluor – counter-screen for toxin protease inhibitors: compound fluorescence; compound autofluorescence counterscreen, microsphere flow cytometry; hits give high values; fluorescence intensity (no concentration beside the values); 360,000 compounds, 3.1% hits; in the data active = fluorescence intensity above about 16000; inconclusive = no clear call, values can overlap the other calls
# BoNT F protease – blocks Botulinum neurotoxin F light chain protease. Multiplex microsphere protease cleavage assay, flow cytometry. inhibition, % at 10 µM. 360,000 compounds, 0.22% hits; in the data active = inhibition above about 35%, passing the limit was not always enough; inconclusive = no clear call, values can overlap the other calls
# BoNT A protease – blocks Botulinum neurotoxin A light chain protease. multiplex microsphere protease substrate cleavage, flow cytometry. inhibition, % at 10 µM. 360,000 compounds, 0.17% hits
# BJeLR viability – kills HRASV12-expressing BJeLR cells. inhibition, % (no concentration beside the values). BJeLR (HRASV12) viability, CellTiter-Glo ATP luminescence, 48 h. 300,000 compounds, 0.17% hits; in the data active = inhibition above about 50%; inconclusive = no clear call, values can overlap the other calls
# Anthrax LF prot – blocks Bacillus anthracis lethal factor protease. multiplex microsphere protease cleavage assay, LF. inhibition, % at 10 µM. 360,000 compounds, 0.12% hits
# A number is an active result; 0 = inactive; ? = inconclusive; - = not tested or not shown. Sampled rows, rich in hits. Any-hit rate of the full collection: about 3.5%. Rule as the data show it, unless noted: active = inhibition above about 30%; inconclusive = no clear call, values can overlap the other calls; inactive = below that.
SMILES,Bead autofluor,BoNT F protease,BoNT A protease,BJeLR viability,Anthrax LF prot
Cc1cccn2c(=O)c(C=Nc3ccc(Cl)cc3)c(NCCO)nc12,21575,0,0,0,0
COc1ccc(CCNc2c(C)c(C)nc3ncnn23)cc1,0,0,0,0,0
Cc1cc2ncn(-c3ncnc4sc(C)c(C)c34)c2cc1C,0,0,0,0,0
COCCNC(=S)N(CCc1c(C)[nH]c2ccc(OC)cc12)Cc1cccnc1,0,0,0,0,0
O=C(NC1CCN(Cc2nnnn2CCc2ccccc2)CC1)c1ccccc1F,22189,0,0,0,0
COc1cc(CN2C[C@@H](CO)O[C@@H](n3cnc4c(N5CCN(C)CC5)ncnc43)C2)cc(OC)c1OC,0,0,0,-,0
CCCCCCC(=O)NNC(=O)c1c(O)c2ccccc2n(CC)c1=O,0,0,0,0,0
COc1ccc(CCNS(=O)(=O)c2ccc3c(c2)OCCO3)cc1OC,0,0,0,0,0
CC(=O)Cc1nsc(NC(=O)c2ccc(-c3cc(Cl)ccc3Cl)o2)n1,0,0,0,0,0
Cc1ccccc1Cc1c(C)nc2c(C(=O)NCc3ccco3)cnn2c1C,17104,0,0,0,0
O=C(Nc1cccnc1)/C(N=Nc1cccnc1)=C(\O)c1ccccc1,0,0,0,0,0
COc1cccc(C(=O)Nc2ccc3c(c2)C(=O)N(CCC(=O)O)C3=O)c1,20871,0,?,0,0
Cc1ccc(N(Cc2ccc(C(=O)NCC3CCCO3)cc2)S(C)(=O)=O)cc1C (stereo unspecified),0,0,0,0,0
COc1cc(NC(=O)C2CC(=O)NC3=C2C(=O)CCC3)c(OC)cc1Cl (stereo unspecified),23479,0,0,0,0
CCCCNC(=O)CSc1nc2ccccc2c(=O)n1C1CCCC1,19876,0,0,0,0
Cc1cc(C(=O)Nc2nnc(C(F)(F)F)s2)no1,22963,0,0,0,0
CCc1ccc2[nH]c(=O)c(C(c3nnnn3CCOC)N3CCN(c4ccccc4)CC3)cc2c1 (stereo unspecified),0,0,0,0,0
CN(C)c1ccc(NC(=O)CC2NCCNC2=O)cc1 (stereo unspecified),21583,0,?,0,0
CC(NC(=O)Nc1ccc2c(c1)OCO2)C1CCCO1 (stereo unspecified),23219,0,0,0,0
Cc1cc([N+](=O)[O-])nn1Cc1c(F)c(F)c(F)c(F)c1F,18842,0,0,0,0
CCOC(=O)/C(=N\Nc1ccccc1)S(=O)(=O)c1ccccc1,23295,0,0,0,0
Cc1cc(C)n2nc(-c3ccc(Br)cc3)cc2n1,0,0,0,0,0
COc1ccc(NS(=O)(=O)c2cccc(C(=O)NCC(c3ccccc3OC)N3CCCC3)c2)cc1 (stereo unspecified),0,0,0,0,0
CCCNS(=O)(=O)c1ccc(OCC(=O)NCC2CCCO2)cc1 (stereo unspecified),0,0,0,0,0
CCOC(=O)C1CCN(Cc2ccc(OC)cc2OC)CC1,0,0,0,0,0
SMILES,Bead autofluor,BoNT F protease,BoNT A protease,BJeLR viability,Anthrax LF prot
COc1ccc(OC)c(C2=Nn3c(nnc3C3CCCCC3)SC2)c1,0,0,0,0,0
CC1(CCC#N)N=C(SCCC#N)N(c2ccccc2)C1=O (stereo unspecified),23294,0,?,0,0
COc1ccc(C(C#N)CC(=O)c2ccc(OC)c(OCc3ccccc3)c2)cc1OC (stereo unspecified),0,0,0,-,0
CSCCC(C(=O)Nc1c(C)cccc1C)N1CCN(c2ccc(F)cc2)CC1 (stereo unspecified),0,0,0,-,0
Cc1cn2c(N)c(C=C3C=C(Cl)C(=O)C(Cl)=C3)c(=O)nc2s1,26112,141,0,0,32
CC1(C(=O)O)CCN1C(=O)COc1ccc(Cl)cc1 (stereo unspecified),0,0,0,-,0
CC(C)C[C@H]1CN(CCCC[C@@H]2CNC(=O)C(=O)N2CC2CCCCC2)C(=O)C(=O)N1CC1CCCCC1,0,0,0,-,0
C/C=C(\C)CN1CCc2cc(OC)c(OC)cc2C1,24105,0,0,0,0
COC(=O)NC1CCS(=O)(=O)C1 (stereo unspecified),17672,0,?,0,0

# Screens (PubChem)
